Source: PubChem BioAssay AID1789 (The Scripps Research Institute Molecular Screening Center, 2009)
The campaign covered roughly 290,000 compounds. About 2,700 (0.93%) were called active. The sample holds actives, similar compounds and a random draw of the others, so the mix is not that of the screen.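 Rule for the calls: active = inhibition above the screen-wide mean plus 3 SD, computed separately per campaign (cut at about 16% in these data); inactive = the rest.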

Test system: Heat shock protein HSP 90 (rabbit reticulocyte lysate; luciferase refolding)
Assay: HSP90 inhibitors, primary screen, cell lysate, luminescence (AID 1789);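 note: 0% = DMSO wells and 100% = 60 µM geldanamycin wells; inhibitors lower the luminescence because luciferase stays unfolded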
Details: 3 h, at 5.6 µM, active compounds read high

SMILES	inhibition
c1c2c(cc3sc(N4CCCCC4)nc13)OCCO2	56.8% (active)
COc1ccc(NC(=O)N2CCCC2C(=O)NCc2ccccc2Cl)cc1 (stereo not drawn)	-3.61% (inactive)
Cc1cc(=O)oc2c1ccc1ccccc12	-1.23% (inactive)
Clc1c(OCCCn2ccnc2)ccc2ccccc12	1.78% (inactive)
CCS(=O)(=O)N1CCCC(C(=O)NCc2ccc(C)cc2)C1 (stereo not drawn)	-1.37% (inactive)
O=C(C1CCN(Cc2ccc(Cl)cc2)CC1)N1CCN(Cc2ccc3c(c2)OCO3)CC1	3.57% (inactive)
Cc1ccc(C(=O)O/N=C(\N)c2ccccn2)cc1Cl	42.5% (active)
CCN(CC)CCn1c(N)c(S(=O)(=O)c2ccccc2)c2nc3ccccc3nc21	22.7% (active)
CCCc1ccc(OCCNC(=O)c2ccco2)cc1	-5.63% (inactive)
Cc1cccnc1CCNC(=O)C1CCC(=O)N(Cc2cccc(F)c2)C1 (stereo not drawn)	-3.21% (inactive)
CCOC(=O)C(C)Sc1nc2ccccc2c(=O)n1CC1CCCCC1 (stereo not drawn)	2.53% (inactive)
COC(=O)c1sc(NC(=O)c2ccc(OC)cc2OC)nc1C	36.3% (active)
COCC(C)OC(=O)c1c(N)n(CCCN2CCOCC2)c2nc3ccccc3nc12 (stereo not drawn)	4.05% (inactive)
Cc1cccc(C(=O)N2CCCC(Nc3ccc(C(C)C)cc3)C2)n1 (stereo not drawn)	2.58% (inactive)
Cc1n[nH]c(=O)c2c1nnn2Cc1ccc(F)cc1	0.06% (inactive)
CCc1ccc(S(=O)(=O)N/N=C\c2ccc([N+](=O)[O-])o2)cc1	-5.89% (inactive)
CCCn1nc(NC(=O)C(C)C)c2cc3cc(OC)ccc3nc21	-7.87% (inactive)
Cc1ccc(-c2cn3cc(C)ccc3n2)cc1	84.1% (active)
COc1ccc(N(CC(=O)NCC2CCCO2)C(=O)CCC(=O)Nc2nccs2)c(OC)c1 (stereo not drawn)	1.16% (inactive)
O=C(OCC(=O)c1c[nH]c2ccccc12)c1cccc(O)c1	-4.88% (inactive)
COc1ccc(N2CCN(C(=O)c3cn(C)c4ccc(S(=O)(=O)N5CCOCC5)cc4c3=O)CC2)cc1	-3.81% (inactive)
NC(=O)Cc1ccc2sc(-c3ccccc3)nc2c1	16.4% (active)
CC(=O)N1CCN(CC(C)(C)NS(=O)(=O)c2ccc(C)cc2)CC1	-0.75% (inactive)
COCC(=O)Nc1c(C(=O)N2CCCC2)oc2ccccc12	-3.81% (inactive)
CCc1nnc(NC(=O)CCC(=O)N2CCN(c3cc(C)ccc3C)CC2)s1	-1.11% (inactive)

SMILES	inhibition
COc1cc(SC)ccc1C(=O)Nc1nc(C)cs1	82.5% (active)
CC1CC(C)CN(CCCNC(=O)Cn2ncc3c([nH]c4ccccc43)c2=O)C1 (stereo not drawn)	2.52% (inactive)
CC(C)C[C@H](NC(=O)N1CCn2c1nc1ccccc12)C(=O)NC1CC1	-4.43% (inactive)
CCCOc1ccc(C(=O)NCCc2ccccc2)cc1	20.7% (active)
COc1ccc(C(=O)Nc2ccccc2C(=O)N/N=C/c2ccccc2OC)cc1	50.3% (active)
COC(=O)c1sc(NC(=O)c2csc3c2CCCC3)nc1C	35.7% (active)
O=C(Nc1ccccc1)c1ccc(NC(=O)c2cccs2)cc1	1.79% (inactive)
Nc1cc(N2CCCCCC2)c2nonc2c1[N+](=O)[O-]	0.32% (inactive)
COc1cc(SC)ccc1C(=O)Nc1cc(C)ccn1	12.1% (inactive)
Cc1cc(C(=O)CCl)c(C)n1CC1COc2ccccc2O1 (stereo not drawn)	4.06% (inactive)
CC(=O)c1ccc(N2CCN(C(=O)CCc3ccccc3)CC2)cc1	-1.79% (inactive)
CC(C)Cc1nnc(NC(=O)CN2C(=O)NC3(CCCCC3)C2=O)s1	-3.19% (inactive)
c1ccc(NCc2cccc3ccccc23)nc1	-0.19% (inactive)
CCCc1cc(=O)oc2c(C)c(OC(C)C(=O)NCC(O)c3ccccc3)ccc12 (stereo not drawn)	-5.71% (inactive)
COc1cc(/C=N/Nc2nn3cnnc3c3ccccc23)cc(OC)c1OC	-1.69% (inactive)
O=C(Nn1cnc2ccccc2c1=O)c1ccccc1	-3.95% (inactive)
O=C(CSC(=S)N1CCOCC1)c1ccccc1	34.1% (active)
Cc1ccc(Nc2nc(-c3ccc(O)cc3O)cs2)nc1	28.1% (active)
COc1ccc(S(=O)(=O)NC(C)c2ccccc2)cc1C(=O)N1CCCCC1 (stereo not drawn)	-0.07% (inactive)
Clc1ccc(-c2cc(-c3ccccn3)on2)c(Cl)c1	38.6% (active)
O=C(Nc1ccccc1Cl)NC1(C(=O)N2CCOCC2)CCCCC1	0.58% (inactive)
COc1cc2c(cc1OC)C(c1cccc([N+](=O)[O-])c1)=NCC2	-2.48% (inactive)
CCN(C(=O)Cc1c(C(=O)O)n(CC)c2ccccc12)c1ccccc1C	-6.6% (inactive)
CCOc1ccc(-n2c(SCC(N)=O)nnc2-c2ccco2)cc1	7.02% (inactive)
Cc1ccc(NC(=O)c2csc3c2CCCC3)cc1	1.71% (inactive)

SMILES	inhibition
CCN(CC)CCN1C(=O)C(=O)/C(=C(/O)c2ccccc2)C1c1ccccc1F (stereo not drawn)	1.61% (inactive)
CCOC(=O)CSc1nc2ccc(C)cc2n2cnnc12	-0.11% (inactive)
O=C(Nc1cccnc1)c1cccc(S(=O)(=O)N2CCCC2)c1	-0.49% (inactive)
O=S(=O)(c1ccccc1)c1nc(-c2ccccc2)oc1NCCCN1CCOCC1	-4.19% (inactive)
Cn1c(-c2ccco2)nc2cc3ccccc3cc21	37.7% (active)
NS(=O)(=O)c1cccc(NC(=O)CSc2nc3ccccc3n2-c2ccccc2)c1	2.1% (inactive)
COc1cccc(OCCOc2cccc(/C=N/n3cnnc3)c2)c1	10.3% (inactive)
CCCOc1cccc(C(=O)NCCCNC(=O)c2cccnc2)c1	3.77% (inactive)
Cn1cc([N+](=O)[O-])c(C(=O)Nc2cnn(Cc3ccc(F)cc3)c2)n1	-0.28% (inactive)
CC(=O)Oc1ccc2c(c1)C(=O)c1ccccc1C2=O	4.58% (inactive)
COc1ccc(Cl)cc1-n1c(=S)sc2c(=O)n(-c3ccc(F)cc3)c(SCC(=O)O)nc21	-4.32% (inactive)
COc1cc(OC)c(C(=S)N2CCCC2)cc1OC	-0.17% (inactive)
Cc1ccc(S(=O)(=O)NCC(=O)Nc2ccc3c(c2)OCCO3)cc1	5.88% (inactive)
CN(c1ccc2nc3ccccc3c(=O)n2n1)C1CCCCC1	85.9% (active)
CCOC(=O)c1nc(C)n(-c2ccc(Cl)cc2Cl)n1	17.8% (active)
COc1ccc(C(=O)O/N=C(\N)c2ccccn2)cc1[N+](=O)[O-]	-3.48% (inactive)
S=c1[nH]nc(-c2ccco2)n1/N=C/c1ccccc1	1.32% (inactive)
CCN(CC)CCN1C(=O)C(=O)/C(=C(/O)c2ccc(OC)c(OC)c2)C1c1ccccn1 (stereo not drawn)	0.07% (inactive)
Nc1ccccc1SC(C[N+](=O)[O-])c1ccccc1 (stereo not drawn)	-4.32% (inactive)
Cc1ccc2c(N)c(C(=O)c3ccccc3)sc2n1	1.67% (inactive)
O=C(OCCN=C1NS(=O)(=O)c2ccccc21)c1cccc([N+](=O)[O-])c1	-0.96% (inactive)
COc1ccc(Nc2ncnc3ccc(Br)cc23)c(OC)c1	35.7% (active)
COc1cc(/C=N/NC(=O)c2ccc(N3CCCC3=O)cc2)ccc1O	-0.72% (inactive)
Cc1cc(=O)oc2cc(OC(C)C(=O)NCCc3ccc(S(N)(=O)=O)cc3)ccc12 (stereo not drawn)	-1.68% (inactive)
Cn1c(=O)c2c(SCC(=O)NCC3CCCO3)nc(CC(C)(C)C)nc2n(C)c1=O (stereo not drawn)	-3.22% (inactive)

SMILES	inhibition
Cc1nc2ccc(C(=O)N(C)CC3CCCN(CCc4ccc(Cl)cc4)C3)cc2[nH]1 (stereo not drawn)	-8.86% (inactive)
CCS(=O)(=O)c1cc([N+](=O)[O-])c(Sc2ccccc2N)s1	20.8% (active)
CCc1nc(N2CCN(C(C)=O)CC2)c2c3c(sc2n1)CCCC3	0.58% (inactive)
COc1ccc(OC)c(NC(=O)c2cccc(S(=O)(=O)N3CCN(C(C)=O)CC3)c2)c1	0.82% (inactive)
CN1CCN(CCNC(=O)Nc2ccccc2[N+](=O)[O-])CC1	-4.79% (inactive)
Cc1cccc(C(=O)OC(C)CN2CCN(C)CC2)c1 (stereo not drawn)	17.2% (active)
C=C(C)CNC(=O)c1ccc(OC2CCN(C(=O)COC)CC2)cc1	2.35% (inactive)
CC(=O)c1ccc(NC(=O)c2cc(-c3cccs3)on2)cc1	-4.55% (inactive)
CCSc1nnc(SCC(=O)NNC(=O)c2ccccc2F)s1	-3.94% (inactive)
CCOCCOC(=O)C1=C(C)NC(=O)NC1c1ccc2c(c1)OCO2 (stereo not drawn)	-3.33% (inactive)
CCC1(CC)NC(=O)N(Cc2nc3ccccc3s2)C1=O	1.16% (inactive)
CC(C)c1cc(C(N)=O)c(NC(=O)c2cccc(COc3ccc(Br)cc3)c2)s1	6% (inactive)
CC(=O)Oc1ccc(-c2nc3c(C)cccc3c(=O)o2)cc1	-3.74% (inactive)
NC1=NN(c2cccc(C(=O)O)c2)C(=O)C1	3.9% (inactive)
O=C(COc1cc2oc(=O)c3c(c2cc1Cl)CCC3)NCCCN1CCOCC1	-0.69% (inactive)
CCCCCN(C(=O)CCC(=O)OCC(=O)NCc1ccc(OC)cc1)c1c(N)n(CCCC)c(=O)[nH]c1=O	-5.78% (inactive)
Cn1c(=O)c2c(nc(CN3CCOCC3)n2Cc2ccccc2)n(C)c1=O	8.36% (inactive)
COc1cc(/C=N/NC(=O)c2ccccc2)ccc1OS(=O)(=O)c1ccccc1	-0.09% (inactive)
Clc1cccc(N=C2NN=C(c3ccc4c(c3)OCCO4)CS2)c1	38.8% (active)
COc1nc(-c2ccc(Cl)cc2)ccc1-c1noc(-c2cccs2)n1	-4.45% (inactive)
COC(=O)C1[C@H]2SC(C)(C)C(C(=O)OC)N2C(=O)N1Cc1nc2ccccc2s1 (stereo partly drawn)	26.1% (active)
O=C1CCC(Cc2ccccc2)N1 (stereo not drawn)	0.74% (inactive)
COc1ccc(C=Nc2cccc3ncccc23)cc1	7.77% (inactive)
